Bioassay records from PubChem BioAssay.
HT1080-NT tox – kills 2HG-producing HT-1080-NT fibrosarcoma cells | AID 686970 | HT-1080-NT fibrosarcoma viability, CellTiter-Glo ATP luminescence, 48 h | Potency, µM (highest dose often 46.1 µM), without a hit: at the highest dose activity, negative = less viability, most hits filed as cytotoxic | 360,000 tested, 1.6% active;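 further: NT is the 2HG producing partner of a matched IDH1 knockdown line; 0% = DMSO-treated cells and -100% = media-only wells without cells; nearly all actives have a fitted effect of over 55% in size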
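Compounds were tested in concentration-response format on HT-1080-NT cells for 48 hours at 37 degrees C. Cell viability came from CellTiter-Glo luminescence; curves were classified by r2, response magnitude and activity.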
DT40 TDP1 CPT – growth inhibition of DT40 Tdp1-/-;hTDP1 cells with camptothecin (screen for TDP1 inhibitors). 420,000 tested, 12% active. Potency, µM (highest dose often 46.2 µM), for inactives: at the top dose activity change, negative = growth inhibition, usual class: inhibitors. chicken DT40 Tdp1-/-;hTDP1 cells + 20 nM CPT, ATP luminescence, 48 h. AID 686979; further: nearly all actives have a fitted effect of over 55% in size
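Chicken DT40 Tdp1-/- cells stably complemented with human TDP1 were seeded at 400 cells/well in medium containing 20 nM camptothecin, exposed to pin-transferred compounds, and grown at 37 °C for at least 48 hr. Viability was read as ATP luminescence.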
HT1080 IDH1KD tx – toxicity to HT-1080 IDH1 knockdown cells (counter line); HT-1080 IDH1 knockdown viability, ATP luminescence, 48 h; Potency, µM (doses to about 46.1 µM), for inactives: at the highest dose activity, negative = toxicity, usual class: cytotoxic; 360,000 tested, 2% active;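 further: 0% = DMSO wells and -100% = cell-free medium wells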
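Cytotoxicity counter-line: IDH1KD HT-1080, 48 h, CellTiter-Glo. Curves classed by r2, magnitude and activity.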
KB-3-1 cytotox – KB-3-1 parental cell cytotoxicity; KB-3-1 viability, CellTiter-Glo ATP luminescence, 72 h; Potency, µM (top dose mostly 46.1 µM), usual class: cytotoxic; 400,000 tested, 1.4% active; AID 1347075; further: nearly all actives have a fitted effect of over 60% in size
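Viability of parental KB-3-1 cells, measured by CellTiter-Glo luminescence, followed a 72 h incubation at 37 °C with pinned compounds in phenol-red-free DMEM containing 10% FBS.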
DT40 TDP1 no CPT – qHTS for Inhibitors of human tyrosyl-DNA phosphodiesterase 1 (TDP1): qHTS in cells in absence of CPT; DT40 Tdp1-/- hTDP1 cells, no CPT, ATP luminescence, 48 h; Potency, µM (highest dose often 46.2 µM), for the others: at the highest dose activity change, negative = growth inhibition, actives largely listed as inhibitors; 420,000 tested, 15% active; AID 686978, 2013; further: nearly all actives have a fitted effect of over 55% in size
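Camptothecin absent (DMSO only). Human TDP1-complemented DT40 knockout cells, 400 cells/well, 37 °C for minimum 48 hr; ATP measured via CellTiter-Glo, 30 min dark incubation, luminescence.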
KB-V1 cytotox – KB-V1 MDR subline cytotoxicity; KB-V1 MDR cells viability, CellTiter-Glo, 72 h; Potency, µM (doses to about 46.1 µM), most hits filed as cytotoxic; AID 1347076; 400,000 tested, 3.4% active; further: nearly all actives have a fitted effect of over 60% in size
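Cytotoxicity via CellTiter-Glo luminescence after 72 h compound exposure at 37 degrees C. Cells: drug-selected KB-V1 line, DMEM phenol-red free plus 10% FBS. Compounds tested at multiple concentrations; normalized data fitted to concentration-effect curves.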
An asterisk follows results filed as active. Hits are enriched below; roughly 19% of the tested compounds scored in any of these assays. The call rests on the fitted dose curve; in most records, active means well fitted curve in the direction sought with a large enough effect; inconclusive means small, poorly fitted or top-dose-only effect, or another doubt; inactive means no such curve, though single readings can be large; an effect the other way counts as inactive or inconclusive. Unless noted, on the % scale 0 is the no-effect control and ±100 the full control effect; potency means the concentration at half of the fitted maximal effect.

Screening COc1cc(CC2(CCc3ccncc3)C(=O)N(C)C(=O)N(C)C2=O)cc(OC)c1OC returned HT1080-NT tox 22.0%, DT40 TDP1 CPT 4.2%, HT1080 IDH1KD tx 18.2%, KB-3-1 cytotox inactive, DT40 TDP1 no CPT 1.4% and KB-V1 cytotox inactive.
Screening Cc1cccc(CN2CC=C(c3noc(CCC(=O)Nc4ccc(C)c(F)c4)n3)CC2)c1 returned DT40 TDP1 CPT 16.4µM*, KB-3-1 cytotox inactive, DT40 TDP1 no CPT 13µM* and KB-V1 cytotox inactive.
`Cc1cc(C)cc(-n2c(=O)[nH]c3ccccc3c2=O)c1` gave DT40 TDP1 CPT 18.4µM*, KB-3-1 cytotox inactive, DT40 TDP1 no CPT inconclusive and KB-V1 cytotox inactive.
`CC(CNC(=O)CCS(=O)(=O)c1ccc2c(c1)oc(=O)n2C)c1ccccc1` (stereo not given) gave HT1080-NT tox 8.8%, DT40 TDP1 CPT -11.6%, HT1080 IDH1KD tx 15.2%, KB-3-1 cytotox inactive, DT40 TDP1 no CPT 33.1% and KB-V1 cytotox inactive.
Cc1[nH]nc2ccc(-c3cncc(OC[C@@H](N)Cc4c[nH]c5ccccc45)c3)cc12 was read as HT1080-NT tox 18.4µM*, DT40 TDP1 CPT 0.581µM*, HT1080 IDH1KD tx 10.3µM*, KB-3-1 cytotox inconclusive, DT40 TDP1 no CPT 0.581µM* and KB-V1 cytotox 25.9µM*.
`NCC(=O)c1ccc(Cl)c(Cl)c1` gave DT40 TDP1 CPT inconclusive, KB-3-1 cytotox inconclusive, DT40 TDP1 no CPT inconclusive and KB-V1 cytotox inactive.
Screening Cc1cc(C)c(C(=O)COC(=O)Cn2nc(-c3ccccc3)oc2=O)cc1C returned HT1080-NT tox 17.1%, DT40 TDP1 CPT -0.5%, HT1080 IDH1KD tx inconclusive, KB-3-1 cytotox inactive, DT40 TDP1 no CPT -17.3% and KB-V1 cytotox inconclusive.
`CCCC(C)C1(CC)C(=O)NC(=Nc2ccccc2)NC1=O` (stereo not given) gave HT1080-NT tox -9.2%, DT40 TDP1 CPT 2.4%, HT1080 IDH1KD tx -5.8%, KB-3-1 cytotox inconclusive, DT40 TDP1 no CPT -22.1% and KB-V1 cytotox inconclusive.
O=C1c2ccccc2-n2nnc(-c3ccccc3)c2C2c3ccccc3CCN12 (stereo not given) was read as HT1080-NT tox 14.3%, DT40 TDP1 CPT 16.4µM*, HT1080 IDH1KD tx -0.2%, KB-3-1 cytotox inactive, DT40 TDP1 no CPT 7.31µM* and KB-V1 cytotox inactive.
`CCN1C[C@@]2(COC)C3[C@@H](OC)C4[C@@H]1[C@@]3(C1C[C@@]3(O)[C@H](OC(=O)c5ccccc5)C1[C@]4(OC(C)=O)[C@@H](O)[C@@H]3OC)[C@@H](OC)C[C@H]2O` (stereo not given in full) gave DT40 TDP1 CPT -3.6% and DT40 TDP1 no CPT 15.7%.
`CNS(=O)(=O)c1cc(NC(=O)c2cccc3cccnc23)ccc1C` gave HT1080-NT tox 10.1%, DT40 TDP1 CPT 23.1µM*, HT1080 IDH1KD tx -4.6%, KB-3-1 cytotox inactive, DT40 TDP1 no CPT 20.6µM* and KB-V1 cytotox inconclusive.
For CC(=O)NC(Cc1ccc(N(CCCl)CCCl)cc1)C(=O)NC(CC(C)C)C(=O)O (stereo not given) the results were HT1080-NT tox 0.3%, DT40 TDP1 CPT inconclusive, HT1080 IDH1KD tx -2.4%, KB-3-1 cytotox inactive, DT40 TDP1 no CPT 14.6µM* and KB-V1 cytotox inactive.
O=C(c1ccc(F)c([N+](=O)[O-])c1)N1CC2CC(C1)c1cccc(=O)n1C2 (stereo not given) was read as HT1080-NT tox -9.8%, DT40 TDP1 CPT -26.9%, HT1080 IDH1KD tx -8.5%, KB-3-1 cytotox inactive, DT40 TDP1 no CPT inconclusive and KB-V1 cytotox inactive.
`Clc1ccc2sc(C3CCNCC3)nc2c1` gave HT1080-NT tox -21.9%, DT40 TDP1 CPT -0.2%, HT1080 IDH1KD tx -4.9%, KB-3-1 cytotox inactive, DT40 TDP1 no CPT -24.2% and KB-V1 cytotox inactive.
Screening Cc1c(C(=O)Nc2ccccc2Cl)oc2ccc(S(=O)(=O)N3CCCCC3)cc12 returned DT40 TDP1 CPT 20.6µM*, KB-3-1 cytotox inactive, DT40 TDP1 no CPT 16.4µM* and KB-V1 cytotox inactive.
Screening COc1ccc(CC(=O)NC(=S)NNC(=O)COc2c(C)cccc2C)cc1 returned HT1080-NT tox -3.5%, DT40 TDP1 CPT 16.4µM*, HT1080 IDH1KD tx 5.2%, KB-3-1 cytotox inconclusive, DT40 TDP1 no CPT 16.4µM* and KB-V1 cytotox inactive.
CC1(C)C(C(Cl)Cl)C2(Cl)C(Cl)C(Cl)C1(Cl)C2(Cl)Cl (stereo not given) was read as DT40 TDP1 CPT inconclusive and DT40 TDP1 no CPT -14.4%.
`COc1ccc(C(=O)NC(=S)NNC(=O)c2cccnc2)cc1` gave HT1080-NT tox -5.8%, DT40 TDP1 CPT inconclusive, HT1080 IDH1KD tx -28.0%, KB-3-1 cytotox inactive, DT40 TDP1 no CPT inconclusive and KB-V1 cytotox inconclusive.
`O=C(CC1CCCCC1)c1c(O)c2ccccc2oc1=O` gave HT1080-NT tox 7.94µM*, DT40 TDP1 CPT 18.4µM*, HT1080 IDH1KD tx inconclusive, KB-3-1 cytotox 5.8µM*, DT40 TDP1 no CPT inconclusive and KB-V1 cytotox inactive.
Cc1ccc2c(c1)cc1c(=O)n(CC(=O)N3CCC4(CC3)OCCO4)nc(C)n12 was read as HT1080-NT tox 3.6%, DT40 TDP1 CPT inconclusive, HT1080 IDH1KD tx 8.1%, KB-3-1 cytotox inactive, DT40 TDP1 no CPT inconclusive and KB-V1 cytotox inactive.
CC(Oc1ccccc1)C(=O)Nc1ccc(C(=O)OCc2cc(=O)n3nc(C4CC4)sc3n2)cc1 (stereo not given) was read as DT40 TDP1 CPT inconclusive, KB-3-1 cytotox inactive, DT40 TDP1 no CPT inconclusive and KB-V1 cytotox inconclusive.
For C#C[C@@]1(O)CCC2C3CCC4=C/C(=N/OCC(=O)NC(CCC(N)=O)C(=O)O)CC[C@]4(C)C3CC[C@@]21C (stereo not given in full) the results were HT1080-NT tox 7.3%, DT40 TDP1 CPT -4.1%, HT1080 IDH1KD tx 0.0%, KB-3-1 cytotox inactive, DT40 TDP1 no CPT -9.0% and KB-V1 cytotox inactive.
For Cn1c(=O)n(C)c2cc(CNCCc3ccccc3F)ccc21 the results were DT40 TDP1 CPT inconclusive, KB-3-1 cytotox inactive, DT40 TDP1 no CPT inconclusive and KB-V1 cytotox inactive.
Screening O=C(c1ccc(CNS(=O)(=O)c2ccccc2)cc1)N1CCC2(CC1)OCCO2 returned HT1080-NT tox 3.7%, DT40 TDP1 CPT -24.4%, HT1080 IDH1KD tx -0.1%, KB-3-1 cytotox inactive, DT40 TDP1 no CPT -18.4% and KB-V1 cytotox inactive.
